Screening results deposited in PubChem by University of Kansas High Throughput Screening Laboratory.
The full list was thinned out, with hits kept by preference.
mHTT-CaM PPI inh = mHTT-calmodulin interaction abrogation | P42858 | AlphaScreen His-mHTT/GST-CaM binding, luminescence | inhibition, % at 15 µM | 190,000 tested, 3.6% active
Pf apPOL inh = Pf-apPOL DNA polymerase inhibition; Recombinant Pf-apPOL, molecular beacon fluorescence, 1.5 h; inhibition, % at 10 µM; 210,000 tested, 0.25% active
A number is an active result; - = inactive; . = no result shown; + = active, no number. Cut-off read from the data, not from the text of the source: active = inhibition above about 50%; inactive = the rest.

SMILES	mHTT-CaM PPI inh	Pf apPOL inh
CC(C)C(NC(=O)C1CCN(c2ccc(N3CCCCC3)nn2)CC1)c1cccs1 (centres undefined)	-	-
CCSc1ccsc1C1C(C#N)=C(N)N(c2cccc([N+](=O)[O-])c2)C2=C1C(=O)CCC2 (centres undefined)	-	-
CCC1Oc2ccc(Cl)cc2N(CC(=O)N2CCOCC2)C1=O (centres undefined)	-	-
Cc1[nH]c2ccccc2c1C(C[N+](=O)[O-])c1ccc(F)cc1 (centres undefined)	54	-
O=C(N1CCNCC1)C12CC3CC(CC(C3)C1)C2	-	.
COCCN1C2=C(C(=O)CC(C)(C)C2)C(c2ccc(O)c(Cl)c2)C2=C1CC(C)(C)CC2=O	-	-
N#Cc1ccsc1NC(=O)COc1ccccc1	-	-
CCN(CC)C(=O)CNC(=O)c1nn(-c2ccc(OC)c(Cl)c2)c(=O)c2ccccc12	56	-
Cc1ccccc1C1CCCN1C(=O)Cc1ccc(Cl)cc1 (centres undefined)	58	-
Cc1ccc(C(=O)N2CCC(CCNS(=O)(=O)c3c(C)noc3C)CC2)cc1	61.9	-
N#CC1=C2NC(=O)c3c(sc4c3CCCCC4)N2C2=C(C(=O)CCC2)C1c1cccnc1 (centres undefined)	-	-
CC(=O)N1CCc2cc(N3CC(C(=O)Nc4cccc(Cl)c4C)CC3=O)ccc21 (centres undefined)	-	-
COC1N(c2ccccc2)N=C(c2ccccc2)N1c1ccccc1 (centres undefined)	-	.
Cc1ccccc1C1CCCN1C(=O)NCC(C)C (centres undefined)	-	-
Cc1cccc(N=Cc2cc3c(cc2[N+](=O)[O-])OCO3)c1	86	-
O=C(CN1C(=O)c2ccccc2S1(=O)=O)N1CCCCCC1	-	50.7
O=C(c1ccccn1)N(CC1CCOC1)C1CC1 (centres undefined)	-	-
O=C(Nc1c(Cl)cc(Cl)c2cccnc12)c1ccco1	-	-
Cc1cccc(-c2noc(C3CCN(CC(=O)Nc4ccc(C)cc4F)CC3)n2)c1	-	-
CCc1ccc(Oc2nccnc2N2CCC(C(=O)Nc3cccc(C(C)=O)c3)CC2)cc1	-	-
O=C(CSc1nnc(-c2ccco2)c(-c2ccco2)n1)Nc1cccc(Br)c1	100	-
COc1ccc(C2CC(c3cccc(C)c3)n3nc(N)nc3N2)cc1 (centres undefined)	-	-
CC(C)(C)OCC(O)CN(CCO)CCO (centres undefined)	-	-
Cc1cccnc1NS(=O)(=O)c1ccc2[nH]c3c(c2c1)CCCC3	-	-
CC1=CC(=O)C=C/C1=N\OC1=C(O/N=C2\C=CC(=O)C=C2C)C(=O)c2ccccc2C1=O	+	-
SMILES	mHTT-CaM PPI inh	Pf apPOL inh
Cc1ccc(S(=O)(=O)N(CC(=O)Nc2ccccc2F)c2ccccc2C)cc1	82.3	-
CCNc1nc(NCC)nc(OCCNS(=O)(=O)c2cc(C)ccc2C)n1	-	89.0
COc1ccc(N2CCN(/C(=N/O)c3nonc3N)CC2)c([N+](=O)[O-])c1	-	-
Cc1ccc([C@H]2C[C@H](n3cc(C4CC4)nn3)[C@@H](O)CN2CC2CCCCC2)cc1	-	-
O=C1NC(=Nc2ccccc2)S/C1=C/c1cc(Br)ccc1O	55	-
COc1cc(C(=O)N2CCC(n3cnc4ccccc43)CC2)ccc1C	-	-
COc1ccc(OC)c(Nc2nc(CC(=O)NCc3ccc4c(c3)OCO4)cs2)c1	-	-
Nc1c(C(=O)NCCc2ccccc2)sc2nc3c(cc12)CCC3	-	-
O=C(c1ccc(F)cc1)N1CCCC(c2ccnc(-c3ccc(F)cc3)n2)C1 (centres undefined)	-	-
CC(=O)N1CCc2sc(S(=O)(=O)Nc3ccc(C)c(C)c3)cc2C1	-	-
CCCCC(=O)Nc1ncn[nH]1	-	-
O=C(c1ccoc1)N1CCCC(c2n[nH]c(C3CC3)n2)C1 (centres undefined)	-	-
COc1ccc(N2CCN(CC(O)COc3ccc(Cl)c(C)c3)CC2)cc1 (centres undefined)	82.7	-
CN(C)C1=C(C(=O)c2ccccc2)N(CC(=O)c2ccccc2)S(=O)(=O)c2ccccc21	-	-
Cc1nc(C(=O)NCCCN2CCCc3ccccc32)c(C)n1C1CCN(C)CC1	97	-
Brc1ccc(-c2cc3ccccn3c2)cc1	-	-
O=C1C(=Cc2ccc(Br)o2)C(=O)c2ccccc21	77	-
Cc1ccc(-c2csc(Nc3ccc(Cl)cc3)n2)cc1	-	-
O=C(c1ccc(F)cc1F)N1CCN(c2ccc(-c3cccnc3)nn2)CC1	-	-
CC(C)CN1CCN(C(=O)c2ccc(-c3ccnc(N4CCCC4)n3)cc2)CC1	-	-
CSc1ccc(N2CC(c3nnc(NC(=O)c4cccc(Cl)c4)o3)CC2=O)cc1 (centres undefined)	53	-
Cc1cccnc1NC(=O)c1c(O)c2cccc3c2n(c1=O)CC3	80	-
COc1ccc(S(=O)(=O)N2CCC(c3nc4ccncc4n3CC(C)C)C2)cc1OC (centres undefined)	-	-
CCCC1N=C(c2cccc(OC)c2)CC(c2ccccc2O)N1 (centres undefined)	-	-
Cc1cccc(C)c1NC(=O)CN1CCC2(CC1)N=C(c1ccc(F)cc1)C(=O)N2	-	-
SMILES	mHTT-CaM PPI inh	Pf apPOL inh
O=C(O)c1ccc(NCc2ccc3c(c2)OCO3)cc1	-	-
CCc1ccc(C(=O)N(C)c2ccc([N+](=O)[O-])cc2)cc1	-	-
O=Cc1cc(Cc2ccccc2)cc([N+](=O)[O-])c1O	100	-
COc1ccccc1N(CC(=O)Nc1ccc(Br)c(C)c1)S(C)(=O)=O	69.2	-
Cc1ccc(C)c(N2CCN(c3ncnc4c3nc3n4CCCC3)CC2)c1	-	-
Cc1c(Cl)cccc1NC(=O)C(=O)NCC(O)c1ccc(C(F)(F)F)cc1 (centres undefined)	-	-
COc1ccc(C2=NC3(CCN(C(C)C)CC3)NC(c3ccccc3O)C2)cc1 (centres undefined)	-	-
O=c1[nH]c(NCCO)c(I)c(=O)[nH]1	-	-
Cc1cc(C)cc(NC(=O)c2cc(S(=O)(=O)NCc3ccc(F)cc3)ccc2F)c1	-	-
O=C(Nc1ccc(Cl)c(Cl)c1)c1cc(S(=O)(=O)NC2CCCC2)ccc1F	93	-
O=[N+]([O-])c1ccc(O)c(C=Nc2nc3c(O)cccc3s2)c1	-	-
CCCCNC(=O)c1cnn2c(-c3ccc(Cl)cc3)ccnc12	-	-
COc1ccc(/C=C2\SC(=O)N(CCC(=O)Nc3ccccc3Br)C2=O)cc1	-	-
O=C(NCCn1ncc2c(N3CCOCC3)ncnc21)c1cccc(Cl)c1	-	-
N#Cc1nc(COc2ccccc2Cl)oc1N1CCN(Cc2ccccc2)CC1	52	-
Cc1cc(C2CC(C(=O)NCC3CC3)CN(C(=O)NC(C)C)C2)ccc1F (centres undefined)	-	-
COc1cc(C2CC(c3ccccc3O)=NN2)ccc1O (centres undefined)	89.4	-
